# According to the supplement of paper PMC8728848:
# The full list was thinned out, with the strongest signals kept by preference.
# B1: HPA (Helix pomatia), Q575S3 (protein)
# chain: MWAHLTGLLLICALSLSAAQRAQTGEIDCGSDSSWPKDPSDNPNRDNTREIVKHVTFSPQFCREPKVILSVTTLDAEHTKNLRYEARLKSVSPSGLSASCYSWHDGTIYRMKLSWLAVED
# Tests used:
# Experiment in all cases: glycan array binding signal (z-score within array); higher = stronger binding
# Settings in all cases: glycan notation: IUPAC condensed, linker removed
# [1] = biological target: Fuc(a1-2)Gal(b1-3)[Fuc(a1-4)]GlcNAc(b1-2)Man(a1-3)[Fuc(a1-2)Gal(b1-3)[Fuc(a1-4)]GlcNAc(b1-2)Man(a1-3)]Man(b1-4)GlcNAc(b1-4)GlcNAc
# How it was run: (§1)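 Columns mapping to the same glycan were averaged after glycan names were converted to IUPAC-condensed notation. The data come from 3228 arrays in the Consortium for Functional Glycomics database, limited to those with an available protein sequence. Binding is reported as a within-array Z-score averaged across arrays of one protein sequence and across linkers.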
# [2] = biological target: Fuc(a1-2)Gal(b1-4)Fuc(a1-3)]GlcNAc(b1-2)Man(a1-3)[Fuc(a1-2)Gal(b1-4)[Fuc(a1-3)]GlcNAc(b1-2)Man(a1-6)]Man(b1-4)GlcNAc(b1-4)GlcNAc
# How it was run: as §1
# [3] = biological target: Fuc(a1-2)Gal(b1-4)GlcNAc(b1-2)Man(a1-3)[Fuc(a1-2)Gal(b1-4)GlcNAc(b1-2)Man(a1-6)]Man(b1-4)GlcNAc(b1-4)[Fuc(a1-6)]GlcNAc
# How it was run: as §1
# [4] = biological target: Fuc(a1-2)Gal(b1-4)[Fuc(a1-3)]GlcNAc
# How it was run: as §1
# [5] = biological target: Fuc(a1-2)Gal(b1-4)[Fuc(a1-3)]GlcNAc(b1-2)Man(a1-3)[Fuc(a1-2)Gal(b1-4)[Fuc(a1-3)]GlcNAc(b1-2)Man(a1-6)]Man(b1-4)GlcNAc(b1-4)GlcNAc
# How it was run: as §1
# [6] = biological target: Fuc(a1-2)[GalNAc(a1-3)]Gal(b1-3)GalNAc(a1-3)[Fuc(a1-2)]Gal(b1-4)GlcNAc
# How it was run: as §1
# [7] = biological target: Fuc(a1-2)[GalNAc(a1-3)]Gal(b1-3)GalNAc(b1-3)Gal(a1-4)Gal(b1-4)Glc
# How it was run: as §1
# [8] = biological target: Fuc(a1-2)[GalNAc(a1-3)]Gal(b1-4)GlcNAc(b1-3)Gal(b1-4)GlcNAc
# How it was run: as §1
# [9] = biological target: Fuc(a1-2)[GalNAc(a1-3)]Gal(b1-4)GlcNAc(b1-3)Gal(b1-4)GlcNAc(b1-3)Gal(b1-4)GlcNAc
# How it was run: as §1
# [10] = biological target: Fuc(a1-2)[GalNAc(a1-3)]Gal(b1-4)GlcNAc(b1-6)GalNAc
# How it was run: as §1
# [11] = biological target: Fuc(a1-2)[GalNAc(a1-4)]Gal(b1-4)GlcNAc
# How it was run: as §1
# [12] = biological target: Fuc(a1-3)[Gal(b1-4)]GlcNAc(b1-4)Gal(b1-4)[Fuc(a1-3)]GlcNAc(b1-4)Gal(b1-4)[Fuc(a1-3)]GlcNAc
# How it was run: as §1
# [13] = biological target: Fuc(a1-3)[Gal(b1-4)]GlcNAc(b1-6)[Gal(b1-3)GlcNAc(b1-3)]Gal(b1-4)Glc
# How it was run: as §1
# [14] = biological target: Gal(a1-3)Gal(b1-4)Glc
# How it was run: as §1
# [15] = biological target: Gal(b1-2)Gal
# How it was run: as §1
# [16] = biological target: Gal(b1-3)Gal(b1-4)GlcNAc(b1-2)Man(a1-3)[Gal(b1-3)Gal(b1-4)GlcNAc(b1-2)Man(a1-6)]Man(b1-4)GlcNAc(b1-4)GlcNAc
# How it was run: as §1
# [17] = biological target: Gal(b1-3)GlcNAc(b1-2)Man
# How it was run: as §1
# [18] = biological target: Gal(b1-3)GlcNAc(b1-3)Gal(b1-4)GlcNAc(b1-6)[Gal(b1-3)GlcNAc(b1-3)]Gal(b1-4)Glc
# How it was run: as §1
# [19] = biological target: Gal(b1-3)[Fuc(a1-4)]GlcNAc(b1-2)Man(a1-3)[Gal(b1-3)[Fuc(a1-4)]GlcNAc(b1-2)Man(a1-6)]Man(b1-4)GlcNAc(b1-4)[Fuc(a1-6)]GlcNAc
# How it was run: as §1
# [20] = biological target: Gal(b1-3)[GlcNAc(b1-6)]GalNAc
# How it was run: as §1
# [21] = biological target: Gal(b1-3)[Neu5Ac(b2-6)]GalNAc
# How it was run: as §1
# [22] = biological target: Gal(b1-4)GlcNAc(b1-2)Man(a1-6)[GlcNAc(b1-2)Man(a1-3)]Man(b1-4)GlcNAc(b1-4)GlcNAc
# How it was run: as §1
# [23] = biological target: Gal(b1-4)GlcNAc(b1-2)[Gal(b1-4)GlcNAc(b1-6)]Man(a1-6)[GlcNAc(b1-4)][Gal(b1-4)GlcNAc(b1-2)[Gal(b1-4)GlcNAc(b1-4)]Man(a1-3)]Man(b1-4)GlcNAc(b1-4)[Fuc(a1-6)]GlcNAc
# How it was run: as §1
# [24] = biological target: Gal(b1-4)GlcNAc(b1-3)Gal(b1-4)GlcNAc(b1-3)Gal(b1-4)GlcNAc(b1-2)[Gal(b1-4)GlcNAc(b1-3)Gal(b1-4)GlcNAc(b1-3)Gal(b1-4)GlcNAc(b1-6)]Man(a1-6)[Gal(b1-4)GlcNAc(b1-3)Gal(b1-4)GlcNAc(b1-3)Gal(b1-4)GlcNAc(b1-2)Man(a1-3)]Man(b1-4)GlcNAc(b1-4)[Fuc(a1-6)]GlcNAc
# How it was run: as §1
# [25] = biological target: Gal(b1-4)GlcNAc(b1-3)Gal(b1-4)GlcNAc(b1-3)Gal(b1-4)GlcNAc(b1-3)Gal(b1-4)GlcNAc(b1-3)Gal(b1-4)GlcNAc(b1-2)Man(a1-3)[Gal(b1-4)GlcNAc(b1-3)Gal(b1-4)GlcNAc(b1-3)Gal(b1-4)GlcNAc(b1-3)Gal(b1-4)GlcNAc(b1-3)Gal(b1-4)GlcNAc(b1-2)Man(a1-6)]Man(b1-4)GlcNAc(b1-4)[Fuc(a1-6)]GlcNAc
# How it was run: as §1
# [26] = biological target: Gal3S6S(b1-4)GlcNAc
# How it was run: as §1
# [27] = biological target: Gal4S(b1-4)GlcNAc
# How it was run: as §1
# [28] = biological target: Gal6S(b1-3)GlcNAc6S
# How it was run: as §1
binder,measurement,setting,value
B1,glycan array binding signal (z-score),[1],-0.229
same,glycan array binding signal (z-score),[2],-0.186
same,glycan array binding signal (z-score),[3],-0.229
same,glycan array binding signal (z-score),[4],-0.264
same,glycan array binding signal (z-score),[5],-0.221
same,glycan array binding signal (z-score),[6],4.9
same,glycan array binding signal (z-score),[7],4.46
same,glycan array binding signal (z-score),[8],4.44
same,glycan array binding signal (z-score),[9],4.28
same,glycan array binding signal (z-score),[10],2.54
same,glycan array binding signal (z-score),[11],5.52
same,glycan array binding signal (z-score),[12],-0.271
same,glycan array binding signal (z-score),[13],-0.251
same,glycan array binding signal (z-score),[14],-0.261
same,glycan array binding signal (z-score),[15],-0.259
same,glycan array binding signal (z-score),[16],-0.266
same,glycan array binding signal (z-score),[17],0.558
same,glycan array binding signal (z-score),[18],-0.246
same,glycan array binding signal (z-score),[19],-0.227
same,glycan array binding signal (z-score),[20],-0.265
same,glycan array binding signal (z-score),[21],-0.268
same,glycan array binding signal (z-score),[22],-0.239
same,glycan array binding signal (z-score),[23],-0.252
same,glycan array binding signal (z-score),[24],-0.25
same,glycan array binding signal (z-score),[25],-0.253
same,glycan array binding signal (z-score),[26],-0.266
same,glycan array binding signal (z-score),[27],-0.267
same,glycan array binding signal (z-score),[28],-0.242
